PubChem BioAssay (NCATS)
Results filed as inconclusive are left out. Active and inactive are the calls of the source. Calls follow the shape of the dose curve; as a rule, active = well fitted inhibition curve with a large enough effect; inconclusive = small, poorly fitted or top-dose-only effect; inactive = flat fitted curve, though single readings scatter.

Legend:
Assay in all cases: qHTS profiling for inhibitors of Plasmodium falciparum proliferation (AID 504749); also: nearly all actives have a fitted effect of over 60% in size
Details in all cases: P. falciparum in erythrocytes, SYBR Green DNA, 72 h; series mostly up to 28.7 µM
[1] = system: AA1029
In short: (§1)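 Fluorescence of SYBR Green-bound parasite DNA, read at 485/535 nm, served as the growth measure. Infected erythrocytes were cultured with compound 72 h; artemisinin (0.29 uM) and DMSO wells defined the normalization range.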

[2] = system: AS120
In short: as §1

[3] = system: ATS189
In short: as §1

[4] = system: ATS95
In short: as §1

[5] = system: C2A
In short: as §1

[6] = system: CP185
In short: as §1

[7] = system: CP191
In short: as §1

[8] = system: CP192
In short: as §1

[9] = system: CP194
In short: as §1

[10] = system: CP201
In short: as §1

Measured: Potency
Potency is read from the fitted curve at half-maximal effect.

C#CC1(O)CCC2C3CCC4=CC(=O)CCC4(C)C3CCC21C (stereo not given)
inactive: [1] | [2] | [3] | [4] | [5] | [6] | [7] | [8] | [9] | [10]

c1ccc(C2(c3ccccc3)CC2C2=NCCN2)cc1 (stereo not given)
inactive: [1] | [2] | [3] | [4] | [5] | [6] | [8] | [9] | [10]

CCCN1CCC[C@H](c2cccc(O)c2)C1
inactive: [1] | [2] | [3] | [4] | [5] | [6] | [7] | [8] | [9] | [10]

CC(=O)[O][Hg][c]1ccccc1
active: [1] 4.47 µM | [2] 3.98 µM | [3] 11.2 µM | [4] 4.47 µM | [6] 5.01 µM | [7] 8.91 µM | [8] 9.53 µM | [9] 9.53 µM

C=CCN1CC[C@]23CCCCC2[C@H]1Cc1ccc(O)cc13 (stereo not given in full)
inactive: [1] | [2] | [3] | [4] | [5] | [6] | [7] | [8] | [9] | [10]

O=C(O)C(Cl)Cl
inactive: [1] | [2] | [3] | [4] | [5] | [6] | [7] | [8] | [9] | [10]

COC(=O)[C@@H](N)CCCN=C(N)N[N+](=O)[O-]
inactive: [1] | [2] | [3] | [4] | [5] | [6] | [7] | [8] | [9] | [10]

O=C(O)COc1ccccc1
inactive: [1] | [2] | [3] | [4] | [5] | [6] | [7] | [8] | [9] | [10]

CN1C2CCC1CC(OC(=O)c1cc(Cl)cc(Cl)c1)C2 (stereo not given)
inactive: [1] | [2] | [3] | [4] | [5] | [6] | [7] | [8] | [9] | [10]

NC(=O)CN1CC(O)CC1=O (stereo not given)
inactive: [1] | [2] | [3] | [4] | [5] | [6] | [7] | [8] | [9] | [10]

C[C@]12CCC(=O)C(O)=C1CC[C@@H]1[C@H]3CCC(=O)[C@@]3(C)CC[C@@H]12
inactive: [2] | [7] | [8] | [9] | [10]

CC(=O)OCC1=C(C(=O)O)N2C(=O)[C@@H](N)[C@@H]2SC1
inactive: [8] | [9] | [10]

O=[N+]([O-])c1ccc([As](=O)(O)O)cc1
active: [1] 3.98 µM | [2] 7.94 µM | [3] 7.08 µM | [4] 11.2 µM | [6] 8.91 µM | [7] 6.31 µM | [9] 13.5 µM

CN(C)[C@@H]1C(=O)C(C(N)=O)=C(O)[C@@]2(O)C(=O)C3=C(O)c4c(O)cccc4[C@@](C)(O)[C@H]3[C@H](O)[C@@H]12
inactive: [1] | [3] | [6] | [7] | [8] | [9] | [10]

C1CCC(NC2CCCCC2)CC1
inactive: [1] | [2] | [3] | [4] | [5] | [6] | [7] | [8] | [9] | [10]

CN[C@@H]1C[C@@H](c2ccc(Cl)c(Cl)c2)c2ccccc21
inactive: [3] | [5] | [7] | [8] | [10]

NC1=NC(=O)N2CC12 (stereo not given)
inactive: [3] | [4] | [7] | [8] | [10]

CCCCCCCCCC(CC)c1ccc(S(=O)(=O)O)cc1 (stereo not given)
inactive: [1] | [2] | [3] | [4] | [5] | [6] | [7] | [8] | [9] | [10]

COC(=O)c1cncn1C(C)c1ccccc1 (stereo not given)
inactive: [8] | [9] | [10]

CC(C)NC(C)Cc1ccc(I)cc1 (stereo not given)
inactive: [1] | [2] | [3] | [4] | [5] | [6] | [7] | [8] | [9] | [10]

Cc1cc(O)ccc1Cl
inactive: [1] | [2] | [3] | [4] | [5] | [6] | [7] | [8] | [9] | [10]

Cc1ccc(Cl)c(O)c1
inactive: [1] | [2] | [3] | [4] | [5] | [6] | [7] | [8] | [9] | [10]

CC[N+]1(CCOC(=O)C(O)(c2ccccc2)c2ccccc2)CCCCC1
inactive: [2] | [3] | [4] | [5] | [7] | [8] | [9] | [10]

CCCCCCCCCCCCCCCC[N+](C)(C)C
active: [2] 11.2 µM | [5] 8.91 µM

CCCCc1ccc(C(=O)O)nc1
inactive: [1] | [2] | [3] | [4] | [5] | [6] | [7] | [8] | [9] | [10]

COC(C)(C)CCCC(C)C/C=C/C(C)=C/C(=O)OC(C)C (stereo not given)
inactive: [4] | [5] | [6]
